The list is not random: actives were taken first. Their share in the collection is about 11%.
G9a block = blocks human histone lysine methyltransferase G9a. Q96KQ7. G9a H3K9 monomethylation, AlphaScreen, 2 h. Potency, µM (series often up to 102 µM), for inactives: at the highest dose activity, negative = inhibition, most hits filed as inhibitors. 350,000 compounds, 8.8% hits; further: on the % scale 0 is the no-effect control and ±100 the full control effect; nearly all actives have a fitted effect of over 75% in size
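Enzyme 20 nM + cpd, 15 min RT; add b-H3K9 pep 500 nM / SAM 20 uM; 2 h RT; anti-H3K9me1 Ab 0.5 ug/mL + SA donor / anti-rabbit acceptor beads 20 ug/mL each, 10 min; AlphaScreen read.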
L3MBTL1 inh = blocks human L3MBTL1; Q9Y468; AlphaScreen L3MBTL1–H3K9me1 peptide binding; Potency, µM (top dose mostly 57.1 µM), without a hit: at the top dose activity, negative = inhibition, most hits filed as inhibitors; 230,000 compounds, 0.66% hits; AID 485360; further: on the % scale 0 is the no-effect control and ±100 the full control effect; nearly all actives have a fitted effect of over 60% in size
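First, the protein-peptide complex forms for 30 min at room temperature (L3MBTL1 50 nM, biotinylated H3K9me1 peptide 75 nM). Next, compounds are pin-transferred and incubated 30 min. Finally, AlphaScreen beads are added and read after 30 min.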
JMJD2A Tudor = blocks the human JMJD2A Tudor domain; Potency, µM (series often up to 114 µM), for the others: at the highest dose activity change, negative = inhibition, most hits filed as inhibitors; 390,000 compounds, 4.4% hits; AlphaScreen JMJD2A-Tudor / H3K4me3 peptide binding; further: on the % scale 0 is the no-effect control and ±100 the full control effect; nearly all actives have a fitted effect of over 50% in size
Target sequence (O75164 whole entry, looked up, the tested form may be a part): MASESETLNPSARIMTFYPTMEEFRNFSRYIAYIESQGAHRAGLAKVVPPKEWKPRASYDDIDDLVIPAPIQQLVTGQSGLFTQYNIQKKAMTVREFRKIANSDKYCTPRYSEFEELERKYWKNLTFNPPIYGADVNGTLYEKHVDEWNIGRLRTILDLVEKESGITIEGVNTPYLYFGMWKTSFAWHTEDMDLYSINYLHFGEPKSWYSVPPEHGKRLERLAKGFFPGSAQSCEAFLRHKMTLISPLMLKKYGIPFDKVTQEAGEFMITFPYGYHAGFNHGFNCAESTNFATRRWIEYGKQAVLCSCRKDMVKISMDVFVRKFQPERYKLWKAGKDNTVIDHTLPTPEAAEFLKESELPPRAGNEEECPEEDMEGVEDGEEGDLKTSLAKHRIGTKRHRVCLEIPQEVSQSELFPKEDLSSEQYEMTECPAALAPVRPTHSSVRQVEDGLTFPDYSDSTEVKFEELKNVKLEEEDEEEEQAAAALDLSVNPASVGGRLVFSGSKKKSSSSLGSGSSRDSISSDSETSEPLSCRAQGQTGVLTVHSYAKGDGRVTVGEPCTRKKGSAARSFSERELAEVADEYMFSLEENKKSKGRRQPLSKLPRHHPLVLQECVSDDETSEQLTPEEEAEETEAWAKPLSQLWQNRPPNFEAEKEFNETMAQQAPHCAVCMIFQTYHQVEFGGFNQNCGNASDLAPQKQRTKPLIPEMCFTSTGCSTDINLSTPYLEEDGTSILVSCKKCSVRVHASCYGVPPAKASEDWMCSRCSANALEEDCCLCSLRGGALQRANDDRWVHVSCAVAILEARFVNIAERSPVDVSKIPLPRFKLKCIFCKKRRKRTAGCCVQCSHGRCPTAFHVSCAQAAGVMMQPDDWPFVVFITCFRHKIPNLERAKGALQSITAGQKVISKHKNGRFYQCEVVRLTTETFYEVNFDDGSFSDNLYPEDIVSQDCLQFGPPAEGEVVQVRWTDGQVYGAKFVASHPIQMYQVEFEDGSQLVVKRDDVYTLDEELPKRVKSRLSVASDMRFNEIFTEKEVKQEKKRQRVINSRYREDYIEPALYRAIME
HP1b binding inh = HP1-beta chromodomain-methylated histone interaction inhibition. AlphaScreen HP1-beta / biotin-H3K9me3 peptide binding. Potency, µM (top dose mostly 114 µM), for inactives: at the highest dose activity change, negative = inhibition, usual class: inhibitors. 390,000 compounds, 0.56% hits; further: nearly all actives have a fitted effect of over 70% in size
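Compound inhibition of the preformed complex between 50 nM HP1-beta and 50 nM biotinylated H3K9me3 peptide was read by AlphaScreen. Buffer was PBS pH 7.4 with 0.01% Tween-20. Incubations ran 30 min at room temperature, with 10 ug/mL donor/acceptor beads.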
BAZ2B block = inhibitors of human BAZ2B bromodomain | Q9UIF8 | AlphaScreen BAZ2B-H3K14Ac peptide displacement | Potency, µM (top dose mostly 114 µM), for the others: at the highest dose activity change, negative = inhibition, usual class: inhibitors | 360,000 compounds, 4.4% hits; further: on the % scale 0 is the no-effect control and ±100 the full control effect; nearly all actives have a fitted effect of over 60% in size
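Compounds, titrated to a top concentration of 110 uM, were incubated 30 min at room temperature with preformed BAZ2B/acetyl-K14 H3 peptide complex (50 nM each). Proximity signal was measured by AlphaScreen after 20 min with beads.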
An asterisk follows results filed as active; ? = inconclusive; nt = not tested or not shown; ! = not confirmed by another sample; [ ] = dose if it differs, or a comment. The call rests on the fitted dose curve; in most records, active means well fitted inhibition curve with a large enough effect; inconclusive means small, poorly fitted or top-dose-only effect; inactive means no such curve, though single readings can be large or run the other way. Potency means the concentration at half of the fitted maximal effect.

SMILES | G9a block | L3MBTL1 inh | JMJD2A Tudor | HP1b binding inh | BAZ2B block
Cc1ccc(C(C)C)c(OCCCNCc2cccnc2)c1 | 50.1µM* | -0.2% | -7.0% | 30.3% | -34.4%
O=C(COC(=O)c1ccc2c(c1)OCO2)Nc1ncc(Cl)cc1Cl | -0.7%[59 µM] | 3.1% | -9.7% | 35.4% | -4.3%
Cc1ccc2c(CC(=O)NCCc3ccc(S(N)(=O)=O)cc3)coc2c1 | 26.1%[12.7 µM] | nt | 44.7µM* | 15.7% | -11.7%
CCC(C(=O)Nc1ccccc1)n1nc(-c2cc(C)ccc2C)ccc1=O (stereo unspecified) | -3.7%[59 µM] | nt | -22.3% | 13.2% | -13.8%
COc1cc(OC)c(NC(=O)c2ccc3nc(C(C)C)oc3c2)cc1Cl | 1.8%[59 µM] | nt | 7.7% | 22.5%[57 µM] | -5.2%
CSc1cccc(NC(=O)CC(c2cccs2)N2Cc3ccccc3C2=O)c1 (stereo unspecified) | 2.1%[59 µM] | nt | -13.1% | 43.8% | -19.6%
CC(=O)c1ccc(NC(=O)CNCC(c2ccccc2)N(C)C)cc1 (stereo unspecified) | 14.1µM* | -23.5% | 2.82µM* | 9.3% | 1.2%
COC(=O)c1ccccc1NC(=S)N(Cc1ccc2c(c1)OCO2)Cc1cc2ccc(OC)cc2[nH]c1=O | 0.282µM* | -9.0% | -27.3%[57.1 µM] | 28.2% | ?
O=C(O)C1=C(C(=O)O)C2C=CC1C2 | nt | nt | 89.1µM* | -10.7%[57 µM] | nt
O=C(NC(=S)NNC(=O)c1ccccc1O)c1cccnc1 | 12.6µM* | ? | 56.2µM* | 21.0% | ?
COc1cccc(C(=O)Oc2c(CN3CCOCC3)cc(Cl)c3cccnc23)c1 | -33.1% | nt | 50.1µM* | 32.9% | 44.7µM*
c1csc(CNc2ncncc2-c2ccoc2)c1 | -7.9%[0.501 µM] | nt | nt | nt | nt
O=C(O)COc1ccc(/C=C/c2nc(-c3ccccc3O)n[nH]2)cc1 | 12.6µM* | ? | -1.0% | 33.3% | -29.5%
COc1ccc(-c2cn3nc(N4CCC(C(=O)Nc5cc(Cl)ccc5C)CC4)sc3n2)cc1 | -0.7%[59 µM] | nt | -24.4% | -5.2% | 0.7%
CCOc1ccccc1NC(=O)c1c(NCc2ccc(C)o2)sc2c1CCCCC2 | 5.01µM* | nt | ? | -14.4% | -19.2%
c1ccc2[nH]c(SCc3cn4ccccc4n3)nc2c1 | 44.7µM* | 2.7% | -21.5% | 23.7% | -12.1%
Cc1ccc(NN=C2c3ccccc3-c3ccccc32)cc1 | 8.91µM* | -4.4% | 56.2µM* | ? | ?
Cc1ccc(C(=O)N2CCN(Cc3nc4sc5c(c4c(=O)[nH]3)CCCC5)CC2)cc1 | -8.6%[59 µM] | nt | -16.5% | 37.4% | -1.4%
Cc1scc(-c2n[nH]c(=S)n2Cc2ccccc2)c1C | 1.58µM* | -12.3% | -4.9% | 21.0% | -31.0%
O=C(NCCCNC(=O)c1cnccn1)c1ccc(Cl)cc1 | -9.2% | nt | -10.0% | 0.6% | 0.6%
CC(=O)N(Cc1cccnc1)c1nc2c(C)cc(C)cc2s1 | ? | nt | -7.1% | 16.9% | -13.1%
CN(C)CCCN(C(=O)c1ccc(S(=O)(=O)N2CCc3ccccc3C2)cc1)c1nc2ccc(F)cc2s1 | 39.8µM* | nt | ? | -31.4% | -30.6%
CC(C)c1nnc(NC(=O)CCS(=O)(=O)Cc2ccccc2)s1 | 28.2µM* | nt | 1.4% | -16.5% | -0.3%
COc1ccc(NC(=O)c2ccc(-c3cccc(Cl)c3C)o2)cc1 | -27.5%[59 µM] | nt | -7.2% | -2.4% | -9.4%
COc1cccc(NC(=O)c2csc3c2CCCCC3)c1 | 9.7%[59 µM] | nt | 3.6% | 56.0% | 0.6%
SMILES | G9a block | L3MBTL1 inh | JMJD2A Tudor | HP1b binding inh | BAZ2B block
COc1ccc(CN(CC(=O)NC2CCCC2)C(=O)c2ccc(-c3ccccc3)[nH]2)cc1 | ? | ? | ? | -18.8% | 28.2µM*
COc1ccc([C@]23Cc4cc(OC)c(OC)cc4C(O2)C2=C(CC(C)(C)CC2=O)O3)cc1 | 9.2%[2.33 µM] | nt | nt | nt | -30.5%[22.9 µM]
CC1=C(C(=O)Nc2ccc(F)cc2)C(c2ccc(C)o2)C2=C(CC(C)(C)CC2=O)N1 (stereo unspecified) | 50.1µM* | 1.2% | -6.0% | 26.3% | 4.2%
CC(=O)Nc1nnc(C2=COCCO2)o1 | -16.0% | -5.6% | 22.4µM* | 37.7% | 79.4µM*
Cc1ccc(S(=O)(=O)Nc2ccc(S(=O)(=O)N3CCOCC3)cc2)cc1[N+](=O)[O-] | 14.5% | nt | -11.4% | 16.2% | 4.3%
O=C(O)c1c(C(=O)N2N=C3/C(=C/c4ccccc4)CCCC3C2c2ccccc2)cccc1[N+](=O)[O-] (stereo unspecified) | 50.1µM* | -3.4% | -21.4% | 16.3% | ?
CCc1ccc(C(=O)c2cn(CC(=O)Nc3cc(F)ccc3F)c3nc(C)ccc3c2=O)cc1 | 6.4%[59 µM] | nt | ? | 35.0% | -6.5%
CSCCC(NC(=O)c1cccc(S(=O)(=O)N2CCOCC2)c1)C(=O)Nc1ccc(F)cc1 (stereo unspecified) | 7.08µM* | 1.3% | -19.0% | 17.2% | -2.9%
COc1ccc(-n2c(SCC(=O)N3CCCCC3C)nnc2-c2cccnc2)cc1 (stereo unspecified) | 39.8µM* | -0.4% | 4.4% | 58.2% | 15.9%
CNc1ncnc2c1ncn2[C@H]1C[C@H](OP(=O)(O)O)[C@@H](COP(=O)(O)O)O1 | 20µM*! | nt | nt | nt | nt
Cc1ccc(NC(=O)CN2C(=O)S/C(=C\c3ccc(-c4cccc(C(=O)O)c4C)o3)C2=O)cc1 | 11.2µM* | nt | nt | nt | 25.1µM*
COc1ccc(C(=O)N(Cc2ccc(C(C)C)cc2)C2CCS(=O)(=O)C2)cc1 (stereo unspecified) | 0.9%[59 µM] | nt | -18.2% | 46.4% | -16.4%
Cc1nn(-c2ccc(F)cc2)c(-n2cccc2)c1C(=O)NCCCN1CCN(c2cccc(Cl)c2)CC1 | ? | nt | ? | -7.8% | ?
ON=C1c2ccccc2-c2ccccc21 | -0.5% | nt | 3.2% | 29.3% | 4.8%
O=C(CN1CCOCCOCCOCC1)Nc1ccccc1 | ? | nt | -8.4% | 33.2% | 2.0%
S=c1nc(-c2cc(Cl)cc(Cl)c2)[nH][nH]1 | 22.4µM* | 5.1% | 79.4µM* | -1.0% | -5.4%
Cc1ccc2oc(=O)c3cnn(CC(=O)Nc4cccc(C(F)(F)F)c4)c3c2c1 | 1.4%[59 µM] | nt | -12.3% | 23.6% | -5.0%
Cc1nc(-c2cccc(Cl)c2)n[nH]1 | ? | 2.2% | -16.8% | 19.0% | -15.0%
CN(C)S(=O)(=O)c1ccc(NC(=O)Cc2ccc(S(=O)(=O)N3CCOCC3)s2)cc1 | 56.2µM* | ? | -29.4% | 17.2% | ?
CC(=O)c1ccc(NC(=O)CN2C(=O)/C(=C/C(C)=C/c3ccccc3)SC2=S)cc1 | -2.7%[59 µM] | 1.6% | -27.9% | -6.8% | -12.5%
NC(=O)c1ccc(NC(=O)COc2cccc3ccccc23)cc1 | 59.7% | nt | 2.1% | 26.6% | 3.3%
CC1CC=CC2C1C(=O)N(Cc1ccccc1)C2c1ccc(-c2cc3ccccc3s2)cc1F (stereo unspecified) | nt | nt | -5.5% | 29.6% | nt
CCNc1ncc2nc(-c3cccs3)c(=O)n(Cc3cccc(OC)c3)c2n1 | -6.6%[0.501 µM] | nt | nt | nt | nt
O=C1NC2=C(CCc3ccccc32)C(c2ccc(Br)cc2)N1 (stereo unspecified) | 35.5µM* | nt | -22.9% | -11.0% | -4.0%
Cc1ccc(NCc2cccnc2)cc1 | 56.2µM* | nt | 39.8µM* | -6.4% | ?
Cc1ccc(/C=C/c2onc(C)c2S(=O)(=O)N2CCC(C(=O)Nc3cccc(C#N)c3)CC2)cc1 | 11.7%[59 µM] | nt | -15.7% | 14.3%[57 µM] | 1.3%
COc1cc(NC(=O)c2ccc3oc(=O)c(S(=O)(=O)c4ccccc4)cc3c2)cc(OC)c1 | -31.8%[59 µM] | nt | -20.2% | 22.5% | -13.4%[57.1 µM]

Screens from PubChem BioAssay.
